From PubChem BioAssay AID1259324 (C. David Weaver Laboratory, Vanderbilt University, 2017)
Out of some 34,000 compounds screened, fewer than 10 were called active.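 How the source made its calls: active means primary screen hit, no activity in plain HEK293 cells, and in GIRK2-only cells above 5% efficacy rising with concentration; inactive means the rest, including fluorescent compounds.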 The list is a sample of the results.

biological target: G protein-activated inward rectifier potassium channel 2 (Homo sapiens) (UniProt P48051); assay: GIRK2 activation atop partial GPCR stimulation – cell-based, HEK293, thallium flux, summary (AID 1259324); settings: HEK293 GIRK2/NPY4 cells, thallium flux fluorescence
Sequence (P48051 whole entry, looked up): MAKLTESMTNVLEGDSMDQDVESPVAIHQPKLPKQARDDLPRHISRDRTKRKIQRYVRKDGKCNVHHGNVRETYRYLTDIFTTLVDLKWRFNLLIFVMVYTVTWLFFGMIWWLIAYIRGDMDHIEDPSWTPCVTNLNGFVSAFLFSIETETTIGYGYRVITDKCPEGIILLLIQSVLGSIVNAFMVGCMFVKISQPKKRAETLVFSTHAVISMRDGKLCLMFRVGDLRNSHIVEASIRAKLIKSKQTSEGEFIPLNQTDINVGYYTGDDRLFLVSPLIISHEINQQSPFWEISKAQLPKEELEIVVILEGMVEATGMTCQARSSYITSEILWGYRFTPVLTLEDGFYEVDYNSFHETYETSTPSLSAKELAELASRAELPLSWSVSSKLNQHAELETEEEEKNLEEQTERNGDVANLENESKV

outcome, inactive:
CCC(=O)Nc1ccc(SCC(=O)NCC2CCCO2)nn1 (stereo not drawn)
CCOC(=O)N1CCN(C(c2ccccc2F)c2sc3nc(CC)nn3c2O)CC1 (stereo not drawn)
Cc1cc(C(=O)Nc2nc(-c3cccs3)cs2)on1 inactive; active
O=C(Cc1cc(-c2ccc(F)cc2)on1)N1CCc2ccccc21
COc1ccc(NC(=O)N2CCN(c3cc(OC)nc(OC)n3)CC2)cc1
O=C(Cc1ccc(-c2ccccc2)cc1)NCC1CCN(Cc2ccco2)CC1
CC(C)(C)C(=O)N1CCc2ccc(NS(=O)(=O)c3ccc(Cl)s3)cc21
Cn1c(=O)c2cc(C(=O)NC3CCCCCC3)sc2n(C)c1=O
COC(=O)c1c2c(nc3c1c(-c1ccccc1)nn3C1CCS(=O)(=O)C1)CCC2 (stereo not drawn)
Cc1c(C(=O)NCc2ccccc2Cl)nnn1-c1ccc(F)cc1
CCOc1ccc(NC(=O)NCCCn2nc(-c3ccncc3)ccc2=O)cc1 inactive; active
O=C(CCCS(=O)(=O)c1ccccc1)Nc1nc2c(F)cccc2s1
CCOc1ccc(-c2cc(=O)n(CC(=O)Nc3ccccc3F)cn2)cc1
COc1ccc(NC(=O)Cn2cc(OC)c(=O)cc2CSc2nccc(C)n2)cc1
COc1ccc(Cl)cc1C(=O)NCCNc1cc(-n2ccnc2C)ncn1
Cc1ccc(-n2ccnc2N2CCN(C(=O)c3cccs3)CC2)cc1
Cc1cccc(NC(=O)c2cc(-c3ccco3)nc3c2c(C)nn3C2CCS(=O)(=O)C2)c1 (stereo not drawn)
CCOc1ccc2ccccc2c1C(=O)N1CCN(c2ncnc3c2nnn3C)CC1
O=C(C1CCCCC1)N(CCN1CCOCC1)c1nc2c(Cl)cccc2s1
COc1coc(C(=O)Nc2ccc(C(N)=O)cc2)cc1=O
COc1ccc(CCNC(=O)Nc2cc(N3CCCS3(=O)=O)ccc2C)cc1
COc1ccc(C)cc1S(=O)(=O)NCC(c1ccc(F)cc1)N1CCN(C)CC1 (stereo not drawn)
O=C(NCC(O)c1ccc(C(F)(F)F)cc1)C1(c2cccs2)CCCC1 (stereo not drawn)
O=C(c1cccs1)N1CCc2ccc(NS(=O)(=O)Cc3cccc(Cl)c3)cc21
COc1ccccc1C1(CNC(=O)Cc2ccc(F)cc2)CCOCC1
COc1ccccc1CCNC(=O)Cc1csc(NC(=O)C2CCC(=O)N2)n1 (stereo not drawn)
O=C(C1CC=CCC1)N1CCN(CCn2ccnc2)CC1 (stereo not drawn)
O=C(NCCC1=CCCCC1)C(=O)NCc1nc(-c2ccccc2)no1
